# Paper PMC13541613, “GHT-SELEX demonstrates unexpectedly high intrinsic sequence specificity and complex DNA binding of many human transcription factors”
# Tests used:
# Test in all cases: HT-SELEX; 20 mM HEPES pH 7, 140 mM KCl, 5 mM NaCl, 1 mM K2HPO4, 2 mM MgSO4, 100 uM EGTA, ZnSO4, 0.1% Tween20; room temperature, 1 h; high values mean tight binding
# Details in all cases: protein: ivt; tags: eGFP (N-terminal); dsDNA, one strand shown
# ZNF721 full-length = ZNF721 full-length (Homo sapiens, UniProt Q8TF20-2 1-923)
# Outline: (§1)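 A tagged transcription factor, either full-length or its DNA-binding-domain fragment, was made in HEK293 lysate or cell-free extract, immobilised on beads and incubated with a randomized 40-base DNA library for 1 h at room temperature in HEPES/KCl low-stringency buffer containing Tween20. Washed beads were heat-eluted, and the bound DNA was PCR-amplified over successive cycles and Illumina-sequenced at ~3 million 60 bp reads per sample. The binding signal is the relative k-mer count in selected reads, where a higher value means tighter binding.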
# ZNF721 DBD1 = ZNF721 DBD1 (Homo sapiens, UniProt Q8TF20-2 29-461)
# Outline: as §1
# ZNF721 DBD2 = ZNF721 DBD2 (Homo sapiens, UniProt Q8TF20-2 395-923)
# Outline: as §1
# Sequence of ZNF721 full-length (Q8TF20 other isoform, or with tags, fused parts or gaps): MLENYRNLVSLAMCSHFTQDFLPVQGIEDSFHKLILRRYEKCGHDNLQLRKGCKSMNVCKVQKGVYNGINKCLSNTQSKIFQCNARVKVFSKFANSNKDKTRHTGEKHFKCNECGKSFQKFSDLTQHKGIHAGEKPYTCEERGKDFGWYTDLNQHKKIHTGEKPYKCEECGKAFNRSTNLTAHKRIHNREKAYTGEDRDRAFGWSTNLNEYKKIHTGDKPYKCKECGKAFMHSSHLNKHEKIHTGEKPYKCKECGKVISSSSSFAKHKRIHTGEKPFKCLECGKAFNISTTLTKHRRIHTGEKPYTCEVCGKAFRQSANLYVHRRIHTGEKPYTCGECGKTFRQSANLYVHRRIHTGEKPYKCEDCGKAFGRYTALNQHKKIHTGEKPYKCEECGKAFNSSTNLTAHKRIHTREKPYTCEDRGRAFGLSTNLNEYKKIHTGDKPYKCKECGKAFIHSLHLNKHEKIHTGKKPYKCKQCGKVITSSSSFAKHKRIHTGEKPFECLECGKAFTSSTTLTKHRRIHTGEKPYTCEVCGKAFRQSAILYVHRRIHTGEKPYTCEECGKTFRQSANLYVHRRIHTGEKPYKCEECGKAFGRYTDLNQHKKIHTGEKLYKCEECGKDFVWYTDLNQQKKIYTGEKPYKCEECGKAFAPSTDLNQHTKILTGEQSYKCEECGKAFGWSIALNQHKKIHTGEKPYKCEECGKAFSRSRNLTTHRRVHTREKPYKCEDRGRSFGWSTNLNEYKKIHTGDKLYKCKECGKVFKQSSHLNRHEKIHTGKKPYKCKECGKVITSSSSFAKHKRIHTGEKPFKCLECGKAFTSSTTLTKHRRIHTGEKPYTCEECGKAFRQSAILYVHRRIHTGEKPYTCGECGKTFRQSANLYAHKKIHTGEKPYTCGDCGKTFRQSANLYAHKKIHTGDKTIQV
# Sequence of ZNF721 DBD2 (Q8TF20 383-911): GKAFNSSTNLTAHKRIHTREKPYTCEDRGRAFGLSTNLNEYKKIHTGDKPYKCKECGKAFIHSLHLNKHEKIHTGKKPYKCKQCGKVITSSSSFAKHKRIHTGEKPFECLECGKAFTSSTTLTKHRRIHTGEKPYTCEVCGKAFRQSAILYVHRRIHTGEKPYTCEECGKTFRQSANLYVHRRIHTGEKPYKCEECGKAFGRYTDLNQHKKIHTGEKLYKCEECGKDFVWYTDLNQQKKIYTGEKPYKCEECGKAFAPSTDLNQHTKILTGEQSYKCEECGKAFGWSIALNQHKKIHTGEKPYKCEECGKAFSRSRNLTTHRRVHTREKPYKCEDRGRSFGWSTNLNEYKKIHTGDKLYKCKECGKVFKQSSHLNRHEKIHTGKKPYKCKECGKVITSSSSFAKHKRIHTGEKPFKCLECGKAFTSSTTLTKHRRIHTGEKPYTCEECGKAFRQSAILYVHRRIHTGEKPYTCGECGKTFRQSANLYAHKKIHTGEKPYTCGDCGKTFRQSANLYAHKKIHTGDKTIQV
# Sequence of ZNF721 DBD1 (Q8TF20 17-449): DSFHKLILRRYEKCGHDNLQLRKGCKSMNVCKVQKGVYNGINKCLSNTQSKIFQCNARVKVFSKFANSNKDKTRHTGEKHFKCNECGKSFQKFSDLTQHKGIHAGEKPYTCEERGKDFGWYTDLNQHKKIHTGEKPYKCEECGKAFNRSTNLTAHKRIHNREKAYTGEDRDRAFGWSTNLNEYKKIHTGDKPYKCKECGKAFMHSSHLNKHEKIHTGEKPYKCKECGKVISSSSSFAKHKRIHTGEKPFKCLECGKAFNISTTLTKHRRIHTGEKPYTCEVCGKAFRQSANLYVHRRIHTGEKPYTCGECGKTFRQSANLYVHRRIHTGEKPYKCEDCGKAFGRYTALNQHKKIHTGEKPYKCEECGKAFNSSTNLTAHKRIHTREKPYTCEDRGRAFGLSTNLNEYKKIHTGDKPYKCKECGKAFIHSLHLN
sequence,measurement,setting,value
GCACCCCACC,binding signal,ZNF721 full-length,0.104 relative 10-mer count
same,binding signal,ZNF721 DBD1,0.00284 relative 10-mer count
same,binding signal,ZNF721 DBD2,0.00491 relative 10-mer count
CCCCCTCCCC,binding signal,ZNF721 full-length,0.331 relative 10-mer count
same,binding signal,ZNF721 DBD1,0.0149 relative 10-mer count
same,binding signal,ZNF721 DBD2,0.00455 relative 10-mer count
AGGGGGTGGG,binding signal,ZNF721 full-length,0.201 relative 10-mer count
same,binding signal,ZNF721 DBD1,0.0107 relative 10-mer count
same,binding signal,ZNF721 DBD2,0.00467 relative 10-mer count
CCAAAAAAAG,binding signal,ZNF721 full-length,0.124 relative 10-mer count
same,binding signal,ZNF721 DBD1,0.00812 relative 10-mer count
same,binding signal,ZNF721 DBD2,0.0564 relative 10-mer count
CCCCCGCCCG,binding signal,ZNF721 full-length,0.109 relative 10-mer count
same,binding signal,ZNF721 DBD1,0.00372 relative 10-mer count
same,binding signal,ZNF721 DBD2,0.00192 relative 10-mer count
CCCCTCCCTC,binding signal,ZNF721 full-length,0.159 relative 10-mer count
same,binding signal,ZNF721 DBD1,0.00789 relative 10-mer count
same,binding signal,ZNF721 DBD2,0.00336 relative 10-mer count
CCTACCACCC,binding signal,ZNF721 full-length,0.111 relative 10-mer count
same,binding signal,ZNF721 DBD1,0.00619 relative 10-mer count
same,binding signal,ZNF721 DBD2,0.0101 relative 10-mer count
AAAAAAGCTG,binding signal,ZNF721 full-length,0.303 relative 10-mer count
same,binding signal,ZNF721 DBD1,0.137 relative 10-mer count
same,binding signal,ZNF721 DBD2,0.00707 relative 10-mer count
GTGGGGGGGA,binding signal,ZNF721 full-length,0.145 relative 10-mer count
same,binding signal,ZNF721 DBD1,0.00587 relative 10-mer count
same,binding signal,ZNF721 DBD2,0.00348 relative 10-mer count
CACCCTCCCA,binding signal,ZNF721 full-length,0.123 relative 10-mer count
same,binding signal,ZNF721 DBD1,0.00555 relative 10-mer count
same,binding signal,ZNF721 DBD2,0.00443 relative 10-mer count
ACGCCCACCC,binding signal,ZNF721 full-length,0.129 relative 10-mer count
same,binding signal,ZNF721 DBD1,0.00486 relative 10-mer count
same,binding signal,ZNF721 DBD2,0.00587 relative 10-mer count
CCCCCGCCCA,binding signal,ZNF721 full-length,0.167 relative 10-mer count
same,binding signal,ZNF721 DBD1,0.00638 relative 10-mer count
same,binding signal,ZNF721 DBD2,0.00192 relative 10-mer count
AGCGTACCCT,binding signal,ZNF721 full-length,0.204 relative 10-mer count
same,binding signal,ZNF721 DBD1,0.0586 relative 10-mer count
same,binding signal,ZNF721 DBD2,0.165 relative 10-mer count
CAACCCACCC,binding signal,ZNF721 full-length,0.171 relative 10-mer count
same,binding signal,ZNF721 DBD1,0.00532 relative 10-mer count
same,binding signal,ZNF721 DBD2,0.00623 relative 10-mer count
CCCCCTCCCG,binding signal,ZNF721 full-length,0.114 relative 10-mer count
same,binding signal,ZNF721 DBD1,0.00573 relative 10-mer count
same,binding signal,ZNF721 DBD2,0.00336 relative 10-mer count
ACCCCGCCAC,binding signal,ZNF721 full-length,0.107 relative 10-mer count
same,binding signal,ZNF721 DBD1,0.00482 relative 10-mer count
same,binding signal,ZNF721 DBD2,0.00264 relative 10-mer count
AACAAAAAAG,binding signal,ZNF721 full-length,0.106 relative 10-mer count
same,binding signal,ZNF721 DBD1,0.00927 relative 10-mer count
same,binding signal,ZNF721 DBD2,0.0439 relative 10-mer count
CCCCCCTCCC,binding signal,ZNF721 full-length,0.304 relative 10-mer count
same,binding signal,ZNF721 DBD1,0.0139 relative 10-mer count
same,binding signal,ZNF721 DBD2,0.00372 relative 10-mer count
CACCATCCCC,binding signal,ZNF721 full-length,0.118 relative 10-mer count
same,binding signal,ZNF721 DBD1,0.00468 relative 10-mer count
same,binding signal,ZNF721 DBD2,0.003 relative 10-mer count
CCACCCCCTC,binding signal,ZNF721 full-length,0.182 relative 10-mer count
same,binding signal,ZNF721 DBD1,0.00982 relative 10-mer count
same,binding signal,ZNF721 DBD2,0.00312 relative 10-mer count
CCACGTCCCC,binding signal,ZNF721 full-length,0.11 relative 10-mer count
same,binding signal,ZNF721 DBD1,0.00376 relative 10-mer count
same,binding signal,ZNF721 DBD2,0.00252 relative 10-mer count
CCCAACCCAC,binding signal,ZNF721 full-length,0.149 relative 10-mer count
same,binding signal,ZNF721 DBD1,0.0056 relative 10-mer count
same,binding signal,ZNF721 DBD2,0.00515 relative 10-mer count
CACCACCCCA,binding signal,ZNF721 full-length,0.222 relative 10-mer count
same,binding signal,ZNF721 DBD1,0.00803 relative 10-mer count
same,binding signal,ZNF721 DBD2,0.00683 relative 10-mer count
CCCCCCAGCC,binding signal,ZNF721 full-length,0.118 relative 10-mer count
same,binding signal,ZNF721 DBD1,0.00505 relative 10-mer count
same,binding signal,ZNF721 DBD2,0.00228 relative 10-mer count
ACAGCGTACC,binding signal,ZNF721 full-length,0.193 relative 10-mer count
same,binding signal,ZNF721 DBD1,0.00115 relative 10-mer count
same,binding signal,ZNF721 DBD2,0.259 relative 10-mer count
CACGCCCCAC,binding signal,ZNF721 full-length,0.11 relative 10-mer count
same,binding signal,ZNF721 DBD1,0.00326 relative 10-mer count
same,binding signal,ZNF721 DBD2,0.00455 relative 10-mer count
ACCCCGCCCC,binding signal,ZNF721 full-length,0.188 relative 10-mer count
same,binding signal,ZNF721 DBD1,0.00569 relative 10-mer count
same,binding signal,ZNF721 DBD2,0.00192 relative 10-mer count
AAAAAAAGCG,binding signal,ZNF721 full-length,0.217 relative 10-mer count
same,binding signal,ZNF721 DBD1,0.0356 relative 10-mer count
same,binding signal,ZNF721 DBD2,0.0422 relative 10-mer count
CATCCCCCCC,binding signal,ZNF721 full-length,0.123 relative 10-mer count
same,binding signal,ZNF721 DBD1,0.00463 relative 10-mer count
same,binding signal,ZNF721 DBD2,0.00635 relative 10-mer count
CCCCACCACG,binding signal,ZNF721 full-length,0.11 relative 10-mer count
same,binding signal,ZNF721 DBD1,0.0039 relative 10-mer count
same,binding signal,ZNF721 DBD2,0.00623 relative 10-mer count
CCCCTCCCAC,binding signal,ZNF721 full-length,0.218 relative 10-mer count
same,binding signal,ZNF721 DBD1,0.0104 relative 10-mer count
same,binding signal,ZNF721 DBD2,0.00695 relative 10-mer count
CCCGCCCCGC,binding signal,ZNF721 full-length,0.154 relative 10-mer count
same,binding signal,ZNF721 DBD1,0.00518 relative 10-mer count
same,binding signal,ZNF721 DBD2,0.00144 relative 10-mer count
CCACACACCC,binding signal,ZNF721 full-length,0.105 relative 10-mer count
same,binding signal,ZNF721 DBD1,0.00321 relative 10-mer count
same,binding signal,ZNF721 DBD2,0.00312 relative 10-mer count
CCACCCCACG,binding signal,ZNF721 full-length,0.131 relative 10-mer count
same,binding signal,ZNF721 DBD1,0.00495 relative 10-mer count
same,binding signal,ZNF721 DBD2,0.00491 relative 10-mer count
CACCCACCGC,binding signal,ZNF721 full-length,0.103 relative 10-mer count
same,binding signal,ZNF721 DBD1,0.00463 relative 10-mer count
same,binding signal,ZNF721 DBD2,0.00455 relative 10-mer count
ACCGCCCACC,binding signal,ZNF721 full-length,0.152 relative 10-mer count
same,binding signal,ZNF721 DBD1,0.005 relative 10-mer count
same,binding signal,ZNF721 DBD2,0.00204 relative 10-mer count
CCTCCCCCCC,binding signal,ZNF721 full-length,0.236 relative 10-mer count
same,binding signal,ZNF721 DBD1,0.0115 relative 10-mer count
same,binding signal,ZNF721 DBD2,0.00707 relative 10-mer count
ACCACCCTCC,binding signal,ZNF721 full-length,0.124 relative 10-mer count
same,binding signal,ZNF721 DBD1,0.00523 relative 10-mer count
same,binding signal,ZNF721 DBD2,0.00324 relative 10-mer count
CAACCCCACC,binding signal,ZNF721 full-length,0.149 relative 10-mer count
same,binding signal,ZNF721 DBD1,0.00454 relative 10-mer count
same,binding signal,ZNF721 DBD2,0.00384 relative 10-mer count
CCACACCACC,binding signal,ZNF721 full-length,0.135 relative 10-mer count
same,binding signal,ZNF721 DBD1,0.0055 relative 10-mer count
same,binding signal,ZNF721 DBD2,0.00623 relative 10-mer count
ACCCCCCCCC,binding signal,ZNF721 full-length,0.143 relative 10-mer count
same,binding signal,ZNF721 DBD1,0.00362 relative 10-mer count
same,binding signal,ZNF721 DBD2,0.0018 relative 10-mer count
CAGCCCCACC,binding signal,ZNF721 full-length,0.116 relative 10-mer count
same,binding signal,ZNF721 DBD1,0.00349 relative 10-mer count
same,binding signal,ZNF721 DBD2,0.0291 relative 10-mer count
CCCACACCCC,binding signal,ZNF721 full-length,0.278 relative 10-mer count
same,binding signal,ZNF721 DBD1,0.00977 relative 10-mer count
same,binding signal,ZNF721 DBD2,0.00407 relative 10-mer count
CCCCCATCCC,binding signal,ZNF721 full-length,0.173 relative 10-mer count
same,binding signal,ZNF721 DBD1,0.00638 relative 10-mer count
same,binding signal,ZNF721 DBD2,0.00384 relative 10-mer count
CAACCCCCAC,binding signal,ZNF721 full-length,0.108 relative 10-mer count
same,binding signal,ZNF721 DBD1,0.00417 relative 10-mer count
same,binding signal,ZNF721 DBD2,0.00216 relative 10-mer count
CGAAAAAACA,binding signal,ZNF721 full-length,0.153 relative 10-mer count
same,binding signal,ZNF721 DBD1,0.0022 relative 10-mer count
same,binding signal,ZNF721 DBD2,0.161 relative 10-mer count
